The values that follow come from PubChem BioAssay (NCATS).

Inconclusive results are not listed. Calls of active or inactive are those of the source. The call rests on the fitted dose curve; in most records, active means well fitted inhibition curve with a large enough effect; inconclusive means small, poorly fitted or top-dose-only effect; inactive means no such curve, though single readings can be large or run the other way.

This test has as its target Retinaldehyde dehydrogenase 3 (Homo sapiens) (UniProt P47895). Put plainly: qHTS for Inhibitors of the Aldehyde Dehydrogenase Family (ALDH1A3) Primary screen (AID 2061315).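 Further: plate controls were DMSO vehicle for no effect and reference inhibitor for full effect.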 The conditions noted are these: ALDH inhibition qHTS; series mostly up to 56 µM; activity change, negative = inhibition: at the top concentration. Background: In qHTS, concentration-response curves come from the screen itself.
Take `Cc1ccc(NS(=O)(=O)c2cc3c(cc2-c2ccsc2)NC(=O)CO3)cc1C`: the “activity change, negative = inhibition” value was 1.67% (inactive). As to `O=C(Nc1ccc(-c2nc3ccccc3[nH]2)cc1)c1ccc2ncsc2c1`, the “activity change, negative = inhibition” value was 115% (inactive). Turning to `O=c1c2ccccc2nc2sc(Nc3ccc(Oc4ccccc4)cc3)nn12`, the “activity change, negative = inhibition” value is 3.45% (inactive). In the case of `COc1cccc(CNc2ccc(S(=O)(=O)Nc3cccc4ccccc34)cc2)c1O`, the “activity change, negative = inhibition” value is -13.5% (inactive). As to `O=C(O)c1ccc(CSc2nnc(-c3cccc([S+](=O)([O-])N4CCCC4)c3)n2-c2ccccc2)cc1`, the “activity change, negative = inhibition” value was -1.04% (inactive). Regarding `COc1cc(O)c([C@H](CC(=O)N2CC(C)CC(C)C2)c2ccc3c(c2)OCO3)c(OC)c1` (some centres not stated), the “activity change, negative = inhibition” value was 9.52% [at 114 µM] (inactive).

Take `Oc1ccc(CNc2ccccn2)c2cccnc12`: the “activity change, negative = inhibition” value is -20.2% (inactive). As for `O=S1(=O)N=C(Oc2ccc3ccccc3c2)c2ccccc21`, the “activity change, negative = inhibition” value was -12.4% (inactive). Consider `CC(C)c1ccc(-n2ncc3c(=O)n(CC(=O)Nc4cc(F)ccc4Cl)cnc32)cc1`, for which the “activity change, negative = inhibition” value was 13.9% (inactive).

Turning to `Cc1ccsc1CN(C)c1ncnc2ccc(-c3ccc4c(c3)OCO4)cc12`, the “activity change, negative = inhibition” value is 0.0614% (inactive). On to `COc1ccc(-c2cnc(N3CCC(C(N)=O)CC3)s2)cc1OC`, for which the “activity change, negative = inhibition” value is -10.6% (inactive). Take `CC(=O)N1CCN(c2cccc(Nc3nn4c(=O)c5ccccc5nc4s3)c2)CC1`: the “activity change, negative = inhibition” value is -10.3% (inactive). Next, `c1cncc(-c2ccc3ncnc(NCc4ccc5c(c4)OCO5)c3c2)c1`: -11.4% (inactive).

As to `COc1cc(/C=C2/C(=O)Nc3ccccc32)cc(OC)c1O`, the “activity change, negative = inhibition” value is 6.41% (inactive). On to `c1nc(NCCc2cnc[nH]2)c2ccc(-c3ccc4c(c3)OCO4)cc2n1`, for which the “activity change, negative = inhibition” value is -2.79% (inactive). `O=C(CSc1nnc(-c2cccc([S+](=O)([O-])N3CCCC3)c2)n1-c1ccccc1)Nc1ccc(Br)cc1`: the “activity change, negative = inhibition” value was 12.1% (inactive). As for `O=C1CCCC2=C1C1(CCOCC1)N=C(Nc1nc3ccccc3o1)N2`, the “activity change, negative = inhibition” value is 5.79% (inactive). On to `COc1ccc(C2c3ccc4ccccc4c3Oc3ncn(CCN4CCOCC4)c(=N)c32)cc1OC` (configuration not stated), for which the “activity change, negative = inhibition” value is -5.05% (inactive). `O=C1CCCC2=C1C(c1ccccc1I)N=C(Nc1nc3ccccc3o1)N2` (configuration not stated): the “activity change, negative = inhibition” value is 27.6% (inactive). As to `O=C(O)c1ccc(O)c2ncc(-c3ccc(N4CCOCC4)cc3)cc12`, the “activity change, negative = inhibition” value is -13% (inactive).

With `CN1CCN(c2cccc(Nc3nn4c(=O)c5ccc(C(F)(F)F)cc5nc4s3)c2)CC1`, the “activity change, negative = inhibition” value is 5.49% (inactive). For `Cc1ccc(CNc2ncnc3cc(-c4ccc5c(c4)OCO5)ccc23)o1`, the “activity change, negative = inhibition” value was 1.77% (inactive).
